Bioassay records from PubChem BioAssay.
FECH block: blocks human mitochondrial ferrochelatase activity | P22830 | purified FECH, Ni-mesoporphyrin absorbance 550 nm | calls only at 10 µM (by protocol) | hit rate 3.3% among 20,000 | AID 1671448;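 active means enzyme reaction rate more than 3 SD below the solvent-only control wells on the same plate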;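 further: lower slope than DMSO wells means FECH inhibition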
Target sequence (P22830 whole entry, looked up): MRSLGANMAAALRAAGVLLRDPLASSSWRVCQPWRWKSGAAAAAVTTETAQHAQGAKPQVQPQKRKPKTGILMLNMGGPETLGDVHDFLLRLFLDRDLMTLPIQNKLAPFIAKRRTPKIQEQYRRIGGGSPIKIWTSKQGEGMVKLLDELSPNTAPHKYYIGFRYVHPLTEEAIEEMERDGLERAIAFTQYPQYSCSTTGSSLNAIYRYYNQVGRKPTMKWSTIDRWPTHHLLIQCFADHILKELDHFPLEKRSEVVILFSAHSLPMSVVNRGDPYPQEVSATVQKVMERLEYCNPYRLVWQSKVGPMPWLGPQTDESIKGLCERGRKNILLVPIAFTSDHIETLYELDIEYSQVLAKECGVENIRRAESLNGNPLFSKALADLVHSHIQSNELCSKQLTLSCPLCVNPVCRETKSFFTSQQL
Of the large screens only hits and unclear results are named; the others gave an inactive call. This excerpt belongs to a sample that is enriched for hits.

CCOC(=O)c1c(NC(=O)c2cccs2)sc2c1CCN(C(C)C)C2	none
C[C@@]1(O)CCN(C(=O)Cc2ccc(O)cc2)C[C@@H]1Cc1ccccc1	none
CN(C)CCNC(=O)c1nc[nH]c1C(=O)NCc1ccccc1	none
Cn1c(=O)n(Cc2cccnc2)c(=O)c2cnc(-c3ccc(Cl)cc3)nc21	none
CCc1ccc(NCc2cc(=O)n3[nH]c(NCc4ccc(OC)cc4)nc3n2)cc1	none
O=c1cc(CNc2cccc(C(F)(F)F)c2)nc2nc(NCc3ccc(Cl)cc3)[nH]n12	none
COc1c(C)cnc(CN2CCC(c3ccccc3C(=O)O)C2)c1C (stereo not given)	none
Cc1ccc(Cn2c(CNC(=O)c3ccncc3)nc3cccnc32)cc1	none
Cc1ccnn1CCc1nc(CC(C)C)nn1-c1ccccc1	none
Cn1c(=O)c2c(-c3ccc(Br)cc3)c(NCc3ccccc3)oc2n(C)c1=O	none
CCNC(=O)[C@@H]1C[C@H](N)CN1C1CCN(c2ccccc2OC)CC1	none
Cc1noc(CN(C)C(=O)CCN2CCCCO2)n1	none
CCOc1ccc(C(=O)NCc2nc3cccnc3n2Cc2ccc(C)cc2)cc1	none
COc1ccc(CN(C)C(C)C(=O)NC2CCCC2)c2cccnc12 (stereo not given)	none
O=C1CC(=O)Nc2cc(S(=O)(=O)N3CCN(c4ccc(F)cc4)CC3)ccc2N1	FECH block active
COc1ccc(CN2CCCN(CC(=O)Nc3ccccc3F)S2(=O)=O)cc1	none
Fc1ccc(CCC2CCCN(CCCn3cnnn3)C2)c(F)c1 (stereo not given)	FECH block active
Cc1ccc(CN2CCCN(Cc3c(F)cccc3Cl)S2(=O)=O)cc1	FECH block active
CCOC(=O)CCc1c(C)nc2nc(CNc3ccccc3OCC)[nH]n2c1=O	none
CCc1cc(CN(C)C(=O)c2cn3c4c(cccc4c2=O)CC3)on1	FECH block active
CCc1nc2nc(C)c(NC(=O)Nc3cccc(F)c3)c(=O)n2[nH]1	none
Cc1cccnc1CN1CCN(Cc2cnc(N(C)C)s2)CC1	none
Cc1ccc(NC(=O)CC(=O)NCCSc2nccn2C)c(C)c1	none
COCc1nc2cccnc2n1C1CCN(S(=O)(=O)c2ccccc2)CC1	none
Cc1ccc(NC(=O)CNCCNc2ncccc2C)c(C)c1	FECH block active
Cc1cc(=O)n2[nH]c(NCc3ccc(C(=O)Nc4ccc(Br)cc4)cc3)nc2n1	none
CNc1ncc(-c2cccc(CN3CCOCC3)c2)c(-c2ccc(C)cc2)n1	none
COc1ccc(CNC(=O)CN2CCCN(Cc3ccccc3Cl)S2(=O)=O)cc1	none
Cc1cc(C)c2[nH]c(C)c(CC(=O)NCCSc3ncn[nH]3)c2c1	none
O=c1c(NCCc2ccccc2)c(-c2ccc3c(c2)CCCC3)c1=O	none
CC(C)CC1CCN(Cc2cn[nH]c2C(=O)O)C1 (stereo not given)	none
CCCNCc1cc(=O)n2[nH]c(-c3ccc(C(C)(C)C)cc3)nc2n1	none
Cc1cccc(CN2CCCN(CC(=O)Nc3ccccc3F)S2(=O)=O)c1	FECH block active
O=C1CC(=O)Nc2cc(S(=O)(=O)N3CCCCC3)ccc2N1	none
O=C(O)C1CC2(CCNCC2)CN1C(=O)c1scc2c1CCCC2 (stereo not given)	none
Cc1ccc(C(C)NC(=O)CN2CCC(O)(CN3CCCC3)CC2)cc1 (stereo not given)	FECH block active
CCC(=O)Nc1ccccc1-c1nnc(SCC(=O)Nc2ccc(C)cc2C)[nH]c1=O	none
O=c1c2c(nc3nc(CNc4ccccc4F)[nH]n13)CCC2	none
Cc1nc2nc[nH]n2c(=O)c1NC(=O)Nc1cccc(C(F)(F)F)c1	none
Cc1cc(N(C)C)nc(N2CCN(S(=O)(=O)c3ccccc3)CC2)n1	FECH block active
CCN1C(SCC(=O)Nc2cccc(C)c2C)=NS(=O)(=O)c2ccccc21	FECH block active
CCCc1cc(=O)n2[nH]c(CNc3ccccc3OC)nc2n1	FECH block active
O=c1c2c(nc3nc(CNc4cccc(C(F)(F)F)c4)[nH]n13)CCC2	FECH block active
COc1ccc(NC(=O)CN2CCN(Cc3ccc(F)cc3Cl)S2(=O)=O)cc1Cl	FECH block active
Cc1ccccc1NC(=O)CCNC(=O)COc1c(C)ccc(C)c1C	none
CC1(C)CN(CC(=O)N2CCCC2)c2ccc(S(=O)(=O)Nc3ccc(S(N)(=O)=O)cc3)cc21	none
COCCNC(=O)C1(C)Cn2c(cc3ccsc32)C(=O)N1Cc1ccccc1 (stereo not given)	none
Cc1ccc(-c2cc(N3CCN(S(=O)(=O)c4ccc(F)cc4)CC3)ncn2)cc1	none
COc1ccccc1CNc1nc2nc(CN3CCN(c4ccccc4)CC3)cc(=O)n2[nH]1	none
CN1CCN(C(=O)CN2C(=O)C3CCCCN3c3ccc(C(=O)N(C)C)cc32)CC1 (stereo not given)	none
c1cncc(COC2CCN(Cc3ccc(C4CCCCO4)o3)CC2)c1 (stereo not given)	none
O=C(CN1c2ccc(F)cc2-c2ccccc2S1(=O)=O)Nc1ccccc1Oc1ccccc1	FECH block active
COc1ccc(NC(=O)N2CCC(n3cnc4cccnc43)CC2)c(OC)c1	none
CCc1c(C)nc2ncnn2c1Sc1ccc(NC(=O)Nc2ccc(C)c(C)c2)cc1	none
O=S(=O)(NCc1ccccc1)N1CCCC(OCc2ccccn2)C1 (stereo not given)	none
COc1cccc2c1OCCCN(C(=O)c1cc(C(C)C)nc(N)n1)C2	none
O=C(c1cn[nH]n1)N1CCC(n2c(=O)[nH]c3ccccc32)CC1	none
CC(=O)N1c2ccc(S(=O)(=O)N3CCCCC3)cc2CC1C(=O)NCCCN1CCCC1 (stereo not given)	none
CCn1cnnc1CN(C)C(=O)c1cc(COc2ccccc2F)[nH]n1	none
COc1ccc(Br)cc1C(=O)Nc1ccccc1Sc1c(C)c(C)nc2ncnn12	none
CC(C)c1nn(-c2ccccc2)c2c1C(c1nccs1)CC(=O)N2 (stereo not given)	none
COc1cccc(NC(=O)CN2CCN(Cc3ccc(F)cc3)S2(=O)=O)c1	none
Cc1ccccc1S(=O)(=O)NCc1nc2cccnc2n1CC(C)C	none
CC(NC(=O)c1cc(-c2ccccc2O)n[nH]1)c1cn2ccsc2n1 (stereo not given)	none
CCCS(=O)(=O)N1CCN(Cc2nc3cccnc3n2-c2ccc(F)cc2)CC1	none
NS(=O)(=O)c1ccc(CCNC(=O)c2cc(-c3ccc(Cl)cc3)on2)cc1	none
COc1ccc(NC(=O)COc2cc(C)nc(-c3ccc(C)cc3)n2)cc1	none
CC(C)c1cc(Nc2ccccc2)n2nc(-c3cccnc3)nc2n1	none
CCn1c(CNS(=O)(=O)c2cc(C)c(C)cc2C)nc2cccnc21	none
Cc1ccccc1CCC1CCCN(CCO)C1 (stereo not given)	none
Cc1cccc(NC(=O)CN2C(=O)CC(c3ccccc3)=Nc3ccccc32)c1C	none
COc1ccccc1NCc1nc2nc3c(c(=O)n2[nH]1)CCC3	none
Cc1c(Cl)cccc1NCc1nc2nc3c(c(=O)n2[nH]1)CCC3	FECH block active
CN(C)c1nc2ncnc(SCC(=O)Nc3ccc(F)cc3F)c2s1	none
C=C(C)COc1cccc(C(=O)N2CCCC(C(=O)O)C2)c1 (stereo not given)	none
CCc1ccc(Cn2c(CNS(=O)(=O)c3ccc([N+](=O)[O-])cc3)nc3cccnc32)cc1	FECH block active
CCOc1ccc(NC(=O)CN2CCCN(Cc3cccc(C)c3)S2(=O)=O)cc1	FECH block active
Cc1cc(C)cc(NC(=O)CN2CCN(Cc3ccc(F)cc3Cl)S2(=O)=O)c1	none
CNc1nc(N2CCC(Cc3nnc(SC)n3C)CC2)nc2c1CCC2	FECH block active
CCc1cc(Sc2ccc(NC(=O)Nc3cccc(Cl)c3)cc2)n2nc(C)nc2n1	none
Cc1cc(S(=O)(=O)NCC(=O)N2C[C@H](N(C)C)C[C@H]2CO)ccc1F	none
